Data: the supplement of paper PMC5940239

How the values were obtained:
[1] = test system: Madurella mycetomatis MM55; settings: 7 days
[2] = test system: Madurella mycetomatis MM55; experiment: IC90; higher = less potent; settings: 7 days
[3] = test system: Madurella mycetomatis MM55; experiment: percent growth relative to solvent control; higher = less inhibition, active = 20 or less; settings: 100 µM; 7 days

Compound	IC50 [1] [µM]	IC90 [2] [µM]	percent growth [3]
CC[P](CC)(CC)=[Au][S][C@H]1O[C@@H](COC(C)=O)[C@H](OC(C)=O)[C@@H](OC(C)=O)[C@@H]1OC(C)=O	17.1	45.8	3.51% (active)
NCC(c1cccs1)S(=O)(=O)c1ccccc1 (stereo not given)	53.9	91.8	1.47% (active)
O=C(C1CCN(c2cc(-n3cccc3)ncn2)CC1)N1CCc2ccccc2C1	62.1	91.5	3.17% (active)
O=C(Nc1nc(-c2ccccn2)cs1)c1cncn1-c1ccccc1	10.8	40.8	1.78% (active)
O=C(Nc1ccc(N2CCNCC2)nc1)c1oc(-c2ccccc2)nc1C(F)(F)F	37.9	85.3	-3.61% (active)
CCc1c(C)nc(-n2nc(C)cc2NC(=O)c2ccccc2SC)[nH]c1=O	6.75	15.1	2.44% (active)
Brc1cncc(-c2cc(NCCCn3ccnc3)nc(-c3ccccc3)n2)c1	55	90.8	-0.251% (active)
O=C(NC1CC1)c1ccc(N2CCOc3ccc(Cl)cc32)s1	34.5	51.8	-2.78% (active)
CCCCOC(=O)Nc1cc2nc(C3CCCCC3)[nH]c2cc1N1CCCC1	11.6	18.4	7.67% (active)
CC(C)NCC(=O)Nc1cccc(C(=O)Nc2cccc(C(F)(F)F)c2)c1	62	93.7	2.17% (active)
Cc1cc(C)nc(-n2nc(C)cc2Nc2ccccc2)n1	58.1	91.3	-0.531% (active)
COc1ccccc1CNC(=O)c1cc(C2CC2)nc2c1cnn2C(C)C	51.9	88.8	-2.92% (active)
Cc1ccc(-c2nc(CN(Cc3ccccn3)C(C)C)cs2)o1	53.9	90	0.31% (active)
c1cncc(NCc2ccc(-c3cc4ccncc4cc3OC3CCNCC3)s2)c1	53.9	88.5	-3.08% (active)
Nc1nccc2ccc(-c3ccc4nccn4c3)cc12	53.9	89.2	-2.88% (active)
COc1cc(C2=NCCN2)cc2cc(-c3ccc(C4=NCCN4)cc3)oc12	48.3	88.8	-1.77% (active)

Compound	IC50 [1] [µM]	IC90 [2] [µM]	percent growth [3]
CNc1nnc(Sc2cnn(-c3ccccc3)c(=O)c2Cl)s1	54.9	90.8	-0.261% (active)
CN1CCCN(C(c2ccccc2)c2ccc(Cl)cc2)CC1 (stereo not given)	10.2	18.6	2.74% (active)
Cc1ccc2c(c1C)NC(=O)C21NN=C(c2ccccc2)S1 (stereo not given)	37.9	61.2	4.4% (active)
CN1CCC(c2cc(-c3ccncc3)c(-c3ccc(F)cc3)[nH]2)CC1	56.4	91.6	1.72% (active)
O=C(Nc1ccc(C(F)(F)F)c(C(F)(F)F)c1)c1cc(Cl)ccc1O	1.45	3.8	-2.39% (active)
CN1CCN(c2cc(-c3ccc(F)cc3)nc(-c3ccncc3)n2)CC1	37.1	91.2	2.98% (active)
Cc1[nH]c2ccccc2c1C(c1cccs1)N1CCN(C)CC1 (stereo not given)	12.7	47	4.92% (active)
Cn1c(=O)c2c(S(C)(=O)=O)snc2n(C)c1=O	60	91.5	-0.615% (active)
COc1cc(NC(C)CCCN)c2ncccc2c1 (stereo not given)	64.5	92.8	0.211% (active)
CC(C)(C)CN1C(=O)C(c2ccccc2)(c2ccccc2)N=C1N	–	–	66.1% (inactive)
O=C(NC1=NCCS1)c1sc2cc(F)ccc2c1Cl	–	–	107% (inactive)
N=C(N)Nc1ccc(-c2ccc(-c3ccc(N=C(N)N)c(Cl)c3)o2)cc1Cl	61.6	88.5	-8.11% (active)
O=C(c1cc2ccccc2o1)N1CCN(Cc2ccc3c(c2)OCO3)CC1	45.1	87.5	3.51% (active)
CCc1ccc(C(NCc2nc(N)nc(N(C)C)n2)C(C)C)cc1 (stereo not given)	–	–	49.1% (inactive)
Clc1cccc(C(c2ccc(CN3CCNCC3)cc2)n2ccnc2)c1 (stereo not given)	–	–	115% (inactive)
